# HIF activator – HIF pathway transcriptional activation; activation, % at 7.5 µM (by protocol); hit rate 0.32% among 300,000; U2OS HRE-luciferase reporter, luminescence; normalized: DMSO 0%, desferrioxamine 100%; AID 1910;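 active means mean activation of at least 10% of the iron chelator positive control signal, with at least half of replicates also reaching 10%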
# NTR1 agonist – agonists of human neurotensin receptor NTR1 | P30989 | NTR1-U2OS beta-arrestin-GFP spot imaging, agonist mode | activation, % at 20 µM | hit rate 0.17% among 330,000 | AID 493036;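 active means activation at or above 40% of the spot to cytoplasm intensity ratio, with at least 20 cells analyzed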;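 further: 0% = DMSO without peptide and 100% = 100 nM NTR1 peptide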
# Target sequence (P30989 whole entry, looked up): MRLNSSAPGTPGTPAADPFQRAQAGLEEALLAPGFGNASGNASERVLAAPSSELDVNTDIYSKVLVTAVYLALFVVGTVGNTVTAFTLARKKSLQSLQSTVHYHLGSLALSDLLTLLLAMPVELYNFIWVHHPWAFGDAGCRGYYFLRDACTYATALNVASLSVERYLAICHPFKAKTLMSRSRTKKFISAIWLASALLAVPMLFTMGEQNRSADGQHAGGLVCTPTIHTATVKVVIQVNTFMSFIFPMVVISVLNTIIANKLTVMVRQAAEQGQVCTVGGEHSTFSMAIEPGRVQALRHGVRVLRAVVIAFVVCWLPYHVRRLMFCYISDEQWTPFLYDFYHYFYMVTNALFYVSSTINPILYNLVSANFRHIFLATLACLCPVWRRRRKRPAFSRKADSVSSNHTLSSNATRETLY
# Platelet DG rel – modulates dense granule release in human platelets; hit rate 0.22% among 300,000; human platelet-rich plasma, SFLLRN dense granule ATP release, luminescence; inhibition, %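 (compounds screened at 7.5 µM in platelet-rich plasma)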; AID 1663;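 active means mean replicate score, as percent of positive control, at or above 50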
# * marks the source's active call; other numbers are inactive results; . = not tested or not shown. An excerpt weighted towards active compounds, which were near 0.63% of everything screened.
SMILES,HIF activator,NTR1 agonist,Platelet DG rel
COc1ccc(NC(=O)N2CCc3ccccc32)cc1,-1,0,53*
O=C(c1ccccc1)c1cc2ccc(O)cc2oc1=O,1,-1,95*
CCOC(=O)c1c(C)nc2cc(C)ccn12,14*,0,1
Cc1cc(C(F)(F)F)nc(Nc2nc(C)c3ccccc3n2)n1,-42,-1,0
COc1ccccc1S(=O)(=O)Cc1ccc(C(=O)NCCN(C)C)o1,0,1,5
O=C(Nc1ccc(Cl)c(S(=O)(=O)N2CCOCC2)c1)c1cn2ccccc2n1,0,6,-4
COc1ccc(CNC(=O)[C@H](Cc2ccccc2)NC(=O)C2CCN(C(=O)[C@H](C)N)CC2)cc1,0,-2,-1
S=C(Nc1ccccc1Cl)NC1CCN(Cc2ccccc2)CC1,0,3,-6
CCCSc1ccc2nc(-c3ccccc3)cn2c1,-3,4,75*
Cn1nccc1C(=O)NC1CCCc2c1cnn2-c1cc(F)cc(F)c1 (stereo not given),1,3,-14
O=C(COC(=O)C1CC(O)CN1S(=O)(=O)c1ccc(Cl)cc1)c1ccccc1 (stereo not given),0,1,9
CCOC(=O)c1c(CSc2ccccc2)oc2ccc(O)cc12,0,12,3
O=C(N/N=C/c1ccccc1O)c1ccc2c(c1)OCO2,9.7*,3,1
CCOC(=O)c1nn(-c2ccccc2)cc1O,2,0,-2
CCC(=O)N1CCc2cc(S(=O)(=O)CCC(=O)NCc3ccco3)ccc21,0,1,-4
CCOC(=O)C1(C)NC(c2ccc(OC)cc2OC)C2C(=O)N(CC)C(=O)C21 (stereo not given),528*,0,-12
COc1ccc(OCC(=O)Nc2nccs2)cc1,-4,1,22
CC(Cc1c[nH]c2ccccc12)C(=O)N1CCN(c2ccccc2F)CC1 (stereo not given),1,0,-1
CC(=O)c1c(C)nn(CC(=O)NC2CCCN(Cc3ccc(CC(C)C)cc3)C2)c1C (stereo not given),-1,0,77*
Nc1ccc2nc(-c3ccccc3)sc2c1,-4,0,64*
CCOC(=O)N1CCC(NC(=O)CN2C(=O)CSc3nc(C)cc(C)c32)CC1,.,0,26
COc1ccc2nc(NC(=O)c3cc(C)oc3C)sc2c1,3,3,47
CN1CCN(c2ccc(-c3ccc4ccccc4n3)cc2)CC1,-6,.,79*
COc1ccc(C(=O)NCc2ccc(-c3nc4ccccc4s3)cc2)cc1OC,0,9,0
CCN1/C(=C2/SC(=S)N(NC(C)=O)C2=O)Sc2ccccc21,-56,0,-12
SMILES,HIF activator,NTR1 agonist,Platelet DG rel
CC(NC(=O)c1ccccc1)c1nnc(SCC(=O)NC2=NCCS2)n1C (stereo not given),-1,1,-18
O=C1Nc2ccccc2Nc2ncccc21,0,0,61*
O=C(CCCN1C(=O)/C(=C/c2ccccc2Cl)SC1=S)NNC(=O)c1ccccc1,-6,9,0
Cc1cnc(=O)[nH]c1SCC(=O)c1ccc(F)cc1,0,0,13
Oc1c(CNc2ccccc2)cc(COCc2ccccc2)c2cccnc12,.,0,.
COc1cc(C#N)ccc1OC(=O)c1cccc(S(=O)(=O)N2CCN(C)CC2)c1,-33,1,-2
O=C1CCCC(O)=C1C=Nc1cccc(C(F)(F)F)c1,714*,0,3
CCOC(=O)c1c(C)[nH]c(C(=O)OCC(=O)Nc2ccc(Cl)cn2)c1C,.,1,.
CCOc1cc(/C=N/NC(N)=O)cc(Br)c1OCC(=O)Nc1cccc2ccccc12,-1,5,6
COc1cccc(/C=N/NC(=O)c2c(C)nc3ccc(Br)cn23)c1O,32*,1,-2
CCCCn1c(SCN2C(=O)c3ccccc3C2=O)nc2cc(S(N)(=O)=O)ccc21,0,.,80*
COc1cccc(/C=C/C(=O)c2cccc([N+](=O)[O-])c2)c1,0,18,-2
COc1cc(CCC(=O)OCC(=O)Nc2ccc(C)cc2Br)cc(OC)c1OC,1,-1,4
CCCOC(=O)NC1C(NC(=O)OCCC)N(C)C(=O)N1C (stereo not given),153*,1,-9
Cc1ccc(-c2cc(-c3ccc(C)cc3O)[nH]n2)cc1,3,10,3
COc1ccc2nc(NC(=O)CSC3=NCCS3)sc2c1,1,0,0
Cc1cc2oc(C(=O)NCCc3ccc(S(N)(=O)=O)cc3)cc(=O)c2cc1C,0,0,2
Cc1nc(S/C(C(=O)O)=C2/C(=O)Nc3ccccc32)n[nH]1,0,1,61*
CCCN1CCC(NC(=O)Nc2cccc3ccccc23)CC1,0,3,8
O=C(N/N=C\c1cc(Cl)ccc1O)c1ccc(S(=O)(=O)N2CCCCC2)cc1,45*,11,8

# Bioassay records (PubChem)
